Only some compounds are listed: those with a hit (about 3% of all), similar ones and a draw of the others.
KCNH2 WT inh = blocks the wildtype human KCNH2 potassium channel; Q12809; U2OS, BacMam KCNH2, thallium flux FluxOr; hits give low values; activity change, % at 1.84 µM; actives 0.37% (n = 340,000); AID 720551;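 active = maximum activity change below -70%; inconclusive = maximum activity change between -70% and -50%; inactive = maximum activity change above -50%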; note: % is set by controls: 0 for no effect and ±100 for the full control effect
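U2OS cells were transduced with wild-type KCNH2 virus (2.03 x 10^8 / mL) for 4 h at room temperature, then cultured overnight at 37 C. Thallium flux was read with FluxOr dye. Rate constants were normalized to DMSO controls.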
ALOX12 inh = ALOX12 (human) lipoxygenase inhibition | P18054 | purified 12hLO, xylenol orange hydroperoxide absorbance | Potency, µM (top dose mostly 108 µM), for the others: top-dose activity change, negative = inhibition, usual class: inhibitors | actives 1.1% (n = 580,000) | AID 1671190; active = well fitted inhibition curve with a large enough effect; inconclusive = small, poorly fitted or top-dose-only effect, or another doubt; inactive = no such curve, though single readings can be large or run the other way; note: potency is the fitted concentration of half-maximal effect; % is set by controls: 0 for no effect and ±100 for the full control effect
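Hydroperoxide product was detected by ferrous iron/xylenol orange as the 573 to 405 nm absorbance ratio. Arachidonic acid at 40 uM (final) was turned over for 30 min at room temperature by 150 nM human 12hLO, pH 7.0 Hepes buffer, after 15 min compound preincubation.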
KCNH2 3.1 block = blocks the human KCNH2 3.1 channel isoform; AID 720553; U2OS KCNH2 3.1, thallium flux FluxOr; hits give low values; activity change, % (tested at about 1.8 µM); actives 0.95% (n = 340,000);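 active = maximum activity change below -70%; inconclusive = maximum activity change from -70% to -50%; inactive = maximum activity change above -50%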;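 note: thallium influx rate constant from kinetic fluorescence after stimulation buffer; % is set by controls: 0 for no effect and ±100 for the full control effect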
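Thallium flux via FluxOr fluorescence (Red40 quencher, 45 min loading) in U2OS cells virally expressing the KCNH2 3.1 isoform (1.77 x 10^8 /mL virus, overnight at 37 C). Rate constants from 2-min kinetic reads post-stimulation, normalised to positive and negative controls.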
ClpP mod = qHTS Assay for Activators of ClpP | ATP-dependent Clp protease proteolytic subunit (Bacillus subtilis (strain 168)), P80244 | purified B. subtilis ClpP, FRET peptide cleavage, 20 min | Potency, µM (highest dose often 57.5 µM), for the others: top-dose activity change, negative = active | actives 1.9% (n = 340,000); active = well fitted falling curve with a large enough effect; inconclusive = small, poorly fitted or top-dose-only effect; inactive = no such curve, though single readings can be large or run the other way; note: potency is the fitted concentration of half-maximal effect; the source files actives as falling curves though it sought activators and does not explain the sign; nearly all actives have a fitted effect of over 65% in size
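ClpP 10 microg/mL final, pH 8 Tris/KCl buffer with BSA, glycerol, Tween-20; compound pinned in; FRET-FV substrate; RT 20 min; Ex320/Em430; ΔFRET vs ADEP 5.8 microM, DMSO, no enzyme.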
Chronic BCR inh = inhibitors of chronic active B-cell receptor signaling; ABC-DLBCL IkBa-CBG/CBR reporter, luminescence ratio, 4 h; Potency, µM (highest dose often 46.1 µM), for inactives: top-dose activity change, negative = inhibition, most hits filed as inhibitors; actives 0.05% (n = 340,000); AID 493014; active = well fitted inhibition curve with a large enough effect in the signal ratio, with a control signal flat, not every such curve was filed as active; inconclusive = small, poorly fitted or top-dose-only effect, or effect the other way, or a change in a side signal; the % refers to the signal ratio;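 note: potency is the fitted concentration of half-maximal effect; plate controls were basal doxycycline-induced cells for no effect and cells given 10 µM MG132 for full effect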
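Doxycycline induced both beetle luciferases in TMD8 lymphoma cells; IKK-driven degradation limits the IkappaBalpha-fused green signal, while red luminescence normalises for cell number and nonspecific effects. Compounds tested up to 46 uM, 4 hrs.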
LDHA inh = inhibitors of human lactate dehydrogenase A | P00338 | purified LDHA, NADH/diaphorase-resazurin fluorescence; hits give low values | activity change, % (values are at about 110 or 230 µM) | actives 0.15% (n = 480,000) | AID 1347041; in the data active = activity change below about -30%; inconclusive = mostly about -25% to -30%;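 note: plate controls were DMSO wells for no effect and wells without enzyme for full effect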
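Remaining NADH was detected by diaphorase (0.133 mg/mL) converting 37 µM resazurin to fluorescent resorufin, read at 0 and 20 minutes. The preceding 5-minute room-temperature reaction used 2 nM LDHA, 0.2 mM sodium pyruvate and 0.06 mM NADH at pH 7.4.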
Starred values were filed as active, the others as inactive; ? = inconclusive; . = no result shown; [ ] = another dose, or the depositor's remark.

SMILES	KCNH2 WT inh	ALOX12 inh	KCNH2 3.1 block	ClpP mod	Chronic BCR inh	LDHA inh
O=C(Cc1cccs1)N1CCN(c2cc(C(F)(F)F)ncn2)CC1	.	35µM*	.	.	.	.
COc1ccc(CCNC(=O)C(=O)NCc2n[nH]c(=O)c3ccccc23)cc1OC	.	?	.	.	.	6
CN1C[C@@H](NC(=O)c2ccc(-c3ccccc3)cc2)C[C@H]1c1nc(-c2ccc(Cl)cc2)no1	.	-20%	.	.	.	.
CC(C)CNC(=O)CSc1ccc(Cl)cc1	-1	151%	-6	25µM*	?	1
Cc1ccc(CNc2oc(-c3ccc(COc4ccc(C)cc4)o3)nc2C#N)cc1	.	-3%	.	25µM*	.	4
O=C(NCCN1CCOCC1)c1cc(-c2ccccc2)on1	-2	10%	6	0%	0%	-8
Cc1onc(-c2ccccc2)c1C(N)=O	-3	27%	3	-1%	9%	-3
CCCCN(C(=O)C1CC(=O)N(Cc2ccc(C)cc2)C1)c1c(N)n(CCCC)c(=O)[nH]c1=O (stereo not given)	7	-27%	-17	22µM*	7%	-5
O=C(Nc1cccc(F)c1)N1CCC(n2c(=O)[nH]c3ccccc32)CC1	-228*	-4%	-193*	.	-4%	-6
CC(NC(=O)c1nn(C)c(=O)c2ccccc12)c1ccc(Cl)cc1 (stereo not given)	.	-5%	.	.	.	14
COc1ccc(C(=O)N(Cc2nc3nc(C)cc(=O)n3[nH]2)c2ccc(C)cc2)cc1	.	?	.	.	.	0
O=C(CN1CCN(c2ccc(F)cc2)CC1)NCc1ccc(Cl)cc1	26	-12%	-77*	-1%	?	-10
COc1ccccc1-c1cc(C2CC2)nc(N)c1C#N	-15	6%	5	28µM*	?	-5
COC1CCOC2(CCN(C(=O)Nc3ccc4c(c3)OCCO4)CC2)C1 (stereo not given)	.	28%	.	.	.	.
CC(C)OCc1ccc(CNC(=O)C2CCCCC2)cc1	.	12%	.	.	.	3
c1ccc(Nc2ccc3c4c(cccc24)CC3)cc1	-34	-48%	0	11µM*	?	-1
O=C(CCCCCn1c(=O)[nH]c2ccccc2c1=O)NCCc1ccccc1	.	?	.	32µM*	0%	0
Cc1ccccc1CSc1nc2sc(C)c(C)c2c(=O)n1CCCN1CCOCC1	.	?	.	.	.	16
CCCc1n[nH]c2c1C(=O)CC(C)(C)C2	11	-10%	-11	-1%	1%	-5
O=C1c2nc3cc(-c4ccco4)[nH]n3c(=O)c2CN1Cc1ccccc1	4	22µM*	-8	2%	-4%	4
Cc1ccc(S(=O)(=O)Nc2ccccc2NS(=O)(=O)c2ccc(C)cc2)cc1	.	7.9µM*	.	0%	.	-1
O=C(CSc1nc2ccccc2c(=O)n1CCCN1CCOCC1)Nc1cccc(S(=O)(=O)N2CCCCCC2)c1	?	-1%	?	18µM*	?	-1
CCCNc1c(NC(=O)NCc2ccc(C)cc2)c(=O)oc2ccccc12	.	3%	.	.	.	2
COc1ccc(C(NC(=O)C2CCCCC2)c2c(O)ccc3ccccc23)cc1 (stereo not given)	-1	-13%	7	25µM*	?	2
Cc1ccc(C)c(NC(C)C(=O)N(C)Cc2cccc(F)c2)c1 (stereo not given)	.	-3%	.	.	.	-2
COc1cc2nc(-c3cc(F)ccc3O)nc(N[C@@H]3CNC[C@@H]3C(C)(C)O)c2cc1OC	.	2.4µM*	.	.	.	.
CCCCC1Cc2[nH]c(=S)[nH]c(=O)c2C(c2ccc(C(C)C)cc2)O1 (stereo not given)	.	40µM*	.	0%	.	2
CCC(C)Cc1c(C)sc2nc(CNc3ccc(NC(C)=O)c(Cl)c3)[nH]c(=O)c12 (stereo not given)	.	?	.	.	.	2
c1cc2c3c(cccc3c1)/C(=N/OCC1CO1)C2 (stereo not given)	.	-2%	.	.	.	-31*
COc1ccc(CNC[C@H]2COCc3nc4cccnc4n32)cc1	.	59%[176 µM]	.	.	.	.
